Laboratory results reported in PubChem BioAssay (NCI).
The panel holds about 83,000 compounds, 20% with a hit somewhere; the sample as a whole holds those more often.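 Method: cells in 96-well plates; compound added at one concentration; 48 h incubation; percent growth measured; values under 10 scored active.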 Active and inactive are the calls of the source.

Key:
Experiment in all cases: NCI-60 one-dose screen, 48 h (100 = growth as untreated, 0 = no growth, -100 = all killed)
Details in all cases: 10 µM unless noted
SK-MEL-2 melanoma = test system: SK-MEL-2 melanoma
EKVX NSCLC = test system: EKVX NSCLC
SN12C renal = test system: SN12C renal
UO-31 renal = test system: UO-31 renal
TK-10 renal = test system: TK-10 renal
ACHN renal = test system: ACHN renal
CAKI-1 renal = test system: CAKI-1 renal
A498 renal = test system: A498 renal
CCRF-CEM leukemia = test system: CCRF-CEM leukemia
MOLT-4 leukemia = test system: MOLT-4 leukemia
SR leukemia = test system: SR leukemia
RPMI-8226 leukemia = test system: RPMI-8226 leukemia
OVCAR-8 ovarian = test system: OVCAR-8 ovarian
OVCAR-5 ovarian = test system: OVCAR-5 ovarian
OVCAR-4 ovarian = test system: OVCAR-4 ovarian
SK-OV-3 ovarian = test system: SK-OV-3 ovarian
IGROV1 ovarian = test system: IGROV1 ovarian
OVCAR-3 ovarian = test system: OVCAR-3 ovarian
HS 578T breast = test system: HS 578T breast
NCI/ADR-RES ovarian = test system: NCI/ADR-RES ovarian

Measured: growth

O=C(Cc1cccc(OC(F)(F)F)c1)Nc1ccc(CCCCc2nnc(NC(=O)Cc3ccccn3)s2)nn1
active: RPMI-8226 leukemia 6.13%
inactive: SK-MEL-2 melanoma 116% | EKVX NSCLC 73.8% | SN12C renal 68.5% | UO-31 renal 45.1% | TK-10 renal 65% | ACHN renal 70% | CAKI-1 renal 70.4% | A498 renal 20.6% | CCRF-CEM leukemia 43% | MOLT-4 leukemia 43.8% | SR leukemia 41.3% | OVCAR-8 ovarian 65% | OVCAR-5 ovarian 86.7% | OVCAR-4 ovarian 76.3% | SK-OV-3 ovarian 75.1% | IGROV1 ovarian 78.9% | OVCAR-3 ovarian 87.3% | HS 578T breast 79.3% | NCI/ADR-RES ovarian 85.6%

C=C1C(=O)O[C@H]2[C@H]1CC/C(COC(=O)/C=C/C(=O)OC/C1=C/CC[C@@]3(C)O[C@H]3[C@H]3OC(=O)C(=C)[C@@H]3CC1)=C\CC[C@@]1(C)O[C@@H]21
active: SN12C renal 4.73% | UO-31 renal -41.7% | TK-10 renal 0.985% | ACHN renal -13.5% | CCRF-CEM leukemia -12.9% | MOLT-4 leukemia 7.58% | SR leukemia 7.6% | RPMI-8226 leukemia -15.2% | OVCAR-3 ovarian -0.457%
inactive: SK-MEL-2 melanoma 93.4% | EKVX NSCLC 88.2% | CAKI-1 renal 63.3% | A498 renal 102% | OVCAR-8 ovarian 62.7% | OVCAR-5 ovarian 88.8% | OVCAR-4 ovarian 86.2% | SK-OV-3 ovarian 110% | IGROV1 ovarian 87.6% | HS 578T breast 90.2% | NCI/ADR-RES ovarian 96.5%

FC(F)(F)Oc1cccc(-c2cnc3ccc(-c4ccncc4)nn23)c1
inactive: EKVX NSCLC 28.4% | SN12C renal 13.2% | TK-10 renal 17.3% | A498 renal 23% | RPMI-8226 leukemia 15.9% | OVCAR-8 ovarian 14.3% | OVCAR-5 ovarian 16.5% | OVCAR-4 ovarian 47% | IGROV1 ovarian 12.1% | HS 578T breast 23.4% | NCI/ADR-RES ovarian 11.6%
active: SK-MEL-2 melanoma -21.7% | UO-31 renal 0.42% | ACHN renal -0.133% | CAKI-1 renal 7.75% | CCRF-CEM leukemia 4.57% | MOLT-4 leukemia 4.08% | SR leukemia 4.36% | SK-OV-3 ovarian -19.3% | OVCAR-3 ovarian 8.85%

COc1cc(/C=C2\CN(S(=O)(=O)c3ccccc3)C/C(=C\c3cc(CN4CCCCC4)c(O)c(OC)c3)C2=O)cc(CN2CCCCC2)c1O
active: EKVX NSCLC -36.4% | SN12C renal -42.4% | UO-31 renal -96.6% | TK-10 renal -38.8% | CAKI-1 renal -89.2% | CCRF-CEM leukemia -2.62% | MOLT-4 leukemia -20.6% | SR leukemia -18.6% | RPMI-8226 leukemia -34.9% | OVCAR-8 ovarian -25% | OVCAR-5 ovarian -66.6% | OVCAR-4 ovarian -69.8% | IGROV1 ovarian -51.8% | OVCAR-3 ovarian -86.9% | HS 578T breast 0.476% | NCI/ADR-RES ovarian 5.04%
inactive: SK-MEL-2 melanoma 104% | ACHN renal 27.9% | A498 renal 95% | SK-OV-3 ovarian 108%

O=c1ccc(=O)n(-c2nc(-c3ccc([N+](=O)[O-])cc3)cs2)[nH]1
inactive: SK-MEL-2 melanoma 108% | EKVX NSCLC 101% | SN12C renal 101% | UO-31 renal 82.4% | TK-10 renal 107% | ACHN renal 102% | CAKI-1 renal 101% | A498 renal 87.9% | CCRF-CEM leukemia 99.4% | MOLT-4 leukemia 86.5% | SR leukemia 94.5% | RPMI-8226 leukemia 95.3% | OVCAR-8 ovarian 102% | OVCAR-5 ovarian 102% | OVCAR-4 ovarian 101% | SK-OV-3 ovarian 107% | IGROV1 ovarian 99.3% | OVCAR-3 ovarian 102% | HS 578T breast 98.8% | NCI/ADR-RES ovarian 104%

O=C(Nc1cc(Cl)ccc1O)c1cccc(Nc2ccnc(C(F)(F)F)c2)c1
inactive: SK-MEL-2 melanoma 56.2% | SN12C renal 35% | UO-31 renal 25.5% | TK-10 renal 46.6% | ACHN renal 27.2% | A498 renal 45.3% | SR leukemia 25% | OVCAR-8 ovarian 39.4% | OVCAR-5 ovarian 77.8% | OVCAR-4 ovarian 33.8% | SK-OV-3 ovarian 56.4% | IGROV1 ovarian 75.7% | OVCAR-3 ovarian 53.4% | HS 578T breast 60.4% | NCI/ADR-RES ovarian 15.2%
active: EKVX NSCLC 9.67% | CAKI-1 renal -2.35% | CCRF-CEM leukemia 8.35% | MOLT-4 leukemia -41.2% | RPMI-8226 leukemia 3.8%

CC1CCN(C(=S)SCC(=O)NC(=O)c2ccccc2)CC1
inactive: SK-MEL-2 melanoma 102% | EKVX NSCLC 102% | SN12C renal 109% | UO-31 renal 92% | TK-10 renal 99.8% | ACHN renal 112% | CAKI-1 renal 102% | A498 renal 99.6% | CCRF-CEM leukemia 106% | MOLT-4 leukemia 93.6% | SR leukemia 80.6% | RPMI-8226 leukemia 102% | OVCAR-8 ovarian 112% | OVCAR-5 ovarian 101% | OVCAR-4 ovarian 96.6% | SK-OV-3 ovarian 104% | IGROV1 ovarian 107% | OVCAR-3 ovarian 111% | HS 578T breast 102% | NCI/ADR-RES ovarian 105%

CCCC(CC)(C(=O)Nc1ccc2nc(C)cc(N)c2c1)C(=O)Nc1ccc2nc(C)cc(N)c2c1
inactive: SK-MEL-2 melanoma 108% | EKVX NSCLC 101% | SN12C renal 105% | UO-31 renal 90.1% | TK-10 renal 96.5% | ACHN renal 105% | CAKI-1 renal 91.9% | A498 renal 104% | CCRF-CEM leukemia 99.9% | MOLT-4 leukemia 98.8% | SR leukemia 96.1% | RPMI-8226 leukemia 100% | OVCAR-8 ovarian 103% | OVCAR-5 ovarian 85.1% | OVCAR-4 ovarian 83.8% | SK-OV-3 ovarian 93.1% | IGROV1 ovarian 111% | OVCAR-3 ovarian 108% | HS 578T breast 106% | NCI/ADR-RES ovarian 109%

O=C(C1=Cc2cc3ccccc3n2Cc2cnnn21)c1ccc(O)cc1
inactive: SK-MEL-2 melanoma 59% | EKVX NSCLC 89.9% | SN12C renal 57.7% | UO-31 renal 63.1% | TK-10 renal 90.9% | ACHN renal 75.4% | CAKI-1 renal 37.5% | A498 renal 111% | CCRF-CEM leukemia 72.5% | MOLT-4 leukemia 44.6% | SR leukemia 35.1% | RPMI-8226 leukemia 63.8% | OVCAR-8 ovarian 64.8% | OVCAR-5 ovarian 91.2% | OVCAR-4 ovarian 81.3% | SK-OV-3 ovarian 74.5% | IGROV1 ovarian 41.1% | OVCAR-3 ovarian 20.6% | HS 578T breast 49.4% | NCI/ADR-RES ovarian 37.2%

COc1ccc(/C=C(/C(=O)n2cnnn2)c2cc(OC)c(OC)c(OC)c2)cc1
active: A498 renal 1.86% | CCRF-CEM leukemia 5.78% | RPMI-8226 leukemia 3.48% | OVCAR-3 ovarian 1.46%
inactive: SK-MEL-2 melanoma 57.6% | EKVX NSCLC 46.5% | SN12C renal 42.6% | UO-31 renal 42.4% | TK-10 renal 44.9% | ACHN renal 48% | CAKI-1 renal 36.1% | MOLT-4 leukemia 40.5% | SR leukemia 14.8% | OVCAR-8 ovarian 22.1% | OVCAR-5 ovarian 41.2% | OVCAR-4 ovarian 60.6% | SK-OV-3 ovarian 14.6% | IGROV1 ovarian 41.4% | HS 578T breast 13.5% | NCI/ADR-RES ovarian 12.2%

CCOC(=O)c1nn(CC(O)c2ccccc2)c(NC(=O)Nc2cccc(F)c2)c1C (stereo not given)
inactive: SK-MEL-2 melanoma 95% | EKVX NSCLC 101% | SN12C renal 87.5% | UO-31 renal 90.1% | TK-10 renal 105% | ACHN renal 107% | CAKI-1 renal 101% | A498 renal 76.7% | CCRF-CEM leukemia 96.7% | MOLT-4 leukemia 99.2% | SR leukemia 95.3% | RPMI-8226 leukemia 96.6% | OVCAR-8 ovarian 91.4% | OVCAR-5 ovarian 107% | OVCAR-4 ovarian 94.8% | SK-OV-3 ovarian 107% | IGROV1 ovarian 109% | OVCAR-3 ovarian 102% | HS 578T breast 94.5% | NCI/ADR-RES ovarian 106%

O=C(CI)NC(=O)NC(=O)NCc1ccccc1
active: UO-31 renal -20.6% | ACHN renal -45.5% | CAKI-1 renal 5.31% | CCRF-CEM leukemia -23.8% | MOLT-4 leukemia -24.5% | SR leukemia -5.93% | OVCAR-3 ovarian -55.9%
inactive: SK-MEL-2 melanoma 69.4% | EKVX NSCLC 93.6% | SN12C renal 33% | TK-10 renal 74.7% | A498 renal 91.2% | RPMI-8226 leukemia 29.4% | OVCAR-8 ovarian 56.3% | OVCAR-5 ovarian 44.3% | OVCAR-4 ovarian 30.3% | SK-OV-3 ovarian 104% | IGROV1 ovarian 21.1% | HS 578T breast 102% | NCI/ADR-RES ovarian 71%

O=C(CCCCCCN1CC(=O)N2[C@H](c3ccc(Cl)cc3)c3[nH]c4ccccc4c3C[C@@H]2C1=O)NO
inactive: SK-MEL-2 melanoma 66.1% | EKVX NSCLC 65.7% | SN12C renal 63.1% | UO-31 renal 57.9% | TK-10 renal 55.8% | ACHN renal 84.4% | CAKI-1 renal 65.2% | A498 renal 78.9% | CCRF-CEM leukemia 25.7% | SR leukemia 21.6% | RPMI-8226 leukemia 24.5% | OVCAR-8 ovarian 51.8% | OVCAR-5 ovarian 59.5% | OVCAR-4 ovarian 74.3% | SK-OV-3 ovarian 62.9% | IGROV1 ovarian 33.5% | OVCAR-3 ovarian 56.5% | HS 578T breast 63.7% | NCI/ADR-RES ovarian 90.2%
active: MOLT-4 leukemia 4.87%

CCNC(=O)Oc1ccc(/C(=C(/C)Cc2ccc(OC)cc2)c2ccc(OCCN3CCCCC3)cc2)cc1
active: SR leukemia -32%
inactive: SK-MEL-2 melanoma 92.3% | EKVX NSCLC 79.8% | SN12C renal 71.4% | UO-31 renal 50.5% | TK-10 renal 82.6% | ACHN renal 94.8% | CAKI-1 renal 90% | A498 renal 90.8% | CCRF-CEM leukemia 36.5% | MOLT-4 leukemia 31.4% | RPMI-8226 leukemia 22.5% | OVCAR-8 ovarian 81.8% | OVCAR-5 ovarian 89.6% | OVCAR-4 ovarian 75.1% | SK-OV-3 ovarian 90.7% | IGROV1 ovarian 77.7% | OVCAR-3 ovarian 74.6% | HS 578T breast 64.5% | NCI/ADR-RES ovarian 85.1%
